The source of these data is PMC4336329 (PLoS ONE, 2015).

Each structure is given as a SMILES string. Among all 310,000 compounds or so, about 14,000 (4.5%) showed an effect of 50% or more. The effect is printed as a negative number. Many of the other results were omitted from the sample, so strong results are more common in it than they were.
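Also: peak tail current of the secondary pulse compared with the same well before compound.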

Sequence of human ether-à-go-go-related gene (hERG) potassium channel (Q12809 whole entry, looked up): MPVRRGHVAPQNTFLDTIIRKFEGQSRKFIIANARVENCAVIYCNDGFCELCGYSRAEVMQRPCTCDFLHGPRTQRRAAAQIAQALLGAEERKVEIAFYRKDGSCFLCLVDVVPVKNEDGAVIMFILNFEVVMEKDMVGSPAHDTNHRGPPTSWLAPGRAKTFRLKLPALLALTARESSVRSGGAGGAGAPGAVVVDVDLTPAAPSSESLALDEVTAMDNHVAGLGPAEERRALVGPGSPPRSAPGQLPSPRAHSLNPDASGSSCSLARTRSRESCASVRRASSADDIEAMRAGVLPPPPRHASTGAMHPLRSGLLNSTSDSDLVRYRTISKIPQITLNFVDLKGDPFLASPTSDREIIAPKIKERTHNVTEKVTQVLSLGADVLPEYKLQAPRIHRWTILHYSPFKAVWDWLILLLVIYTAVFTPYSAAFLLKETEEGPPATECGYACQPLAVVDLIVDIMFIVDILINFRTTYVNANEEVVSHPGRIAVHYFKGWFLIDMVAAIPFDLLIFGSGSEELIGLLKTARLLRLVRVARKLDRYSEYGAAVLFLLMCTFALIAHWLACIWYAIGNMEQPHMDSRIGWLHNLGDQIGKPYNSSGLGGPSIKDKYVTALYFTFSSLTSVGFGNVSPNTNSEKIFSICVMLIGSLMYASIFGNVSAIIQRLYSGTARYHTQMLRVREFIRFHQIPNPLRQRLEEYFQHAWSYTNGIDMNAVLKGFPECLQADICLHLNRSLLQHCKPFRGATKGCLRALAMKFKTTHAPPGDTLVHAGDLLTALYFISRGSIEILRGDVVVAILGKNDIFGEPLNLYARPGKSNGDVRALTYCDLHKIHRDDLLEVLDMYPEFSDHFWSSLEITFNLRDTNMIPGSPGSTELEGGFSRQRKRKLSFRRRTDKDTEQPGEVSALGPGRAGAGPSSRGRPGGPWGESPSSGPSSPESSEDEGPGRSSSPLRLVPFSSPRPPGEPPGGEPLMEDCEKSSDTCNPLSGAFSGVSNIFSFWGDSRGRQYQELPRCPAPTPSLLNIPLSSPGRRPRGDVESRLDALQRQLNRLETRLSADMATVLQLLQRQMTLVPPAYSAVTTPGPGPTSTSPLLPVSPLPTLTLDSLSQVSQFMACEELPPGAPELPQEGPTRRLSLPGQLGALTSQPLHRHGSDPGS

This test has as its target human ether-à-go-go-related gene (hERG) potassium channel (human, UniProt Q12809). Nature of the test: primary screen, population patch clamp on CHO cells stably expressing hERG; higher = less effect of the substance.
For `CCCCOc1ccc(/C=C/C2=CC(C)(C)NC(=S)N2)cc1OCC`, the “hERG current change (%, negative = inhibition) at 10uM” value is listed as 7.58%.
Turning to `C=CCN(c1ccc(C(=O)N(CC)CC)cc1)S(C)(=O)=O`, the “hERG current change (%, negative = inhibition) at 10uM” value is reported as -4.12%.
The value for `N#C/C(=C/Nc1ccccc1)c1ccsc1` was 7.85%; that for `CCS(=O)(=O)N1CCC(C(=O)Oc2ccccc2OC)CC1` was 18.5%.
The value for `Cc1cc(C)nc(Nc2ncn[nH]2)n1` was -73.3%.
The value for `O=C(NN1C(=O)c2ccccc2NC1c1cccnc1)c1ccc([N+](=O)[O-])cc1` (stereo not shown) was -37.5%; that for `CC(=O)Nc1cccc(C(=O)NC(C)c2ccc(-n3ccnc3)cc2)c1` (stereo not shown) was -0.474%; that for `CCOC(=O)N1CCC(N2Cc3cccc(C(=O)Nc4c(C)cccc4CC)c3C2=O)CC1` was -77.1%.
As to `O=C1CCCc2c1cc(C(=O)Nc1ccc(Cl)cn1)c(=O)n2-c1ccccc1`, the “hERG current change (%, negative = inhibition) at 10uM” value is recorded as -60.1%.
In the case of `CC(NC(=O)CN(C)S(=O)(=O)c1ccc(F)cc1)C1CC2CCC1C2` (stereo not shown), the “hERG current change (%, negative = inhibition) at 10uM” value is recorded as -2.34%.
Take `Cc1cc(C)c(C(=O)N2CCCC(N3CCN(c4ccc(F)cc4)CC3)C2)o1` (stereo not shown): the “hERG current change (%, negative = inhibition) at 10uM” value is -73.6%.
For the compound `COc1ccc(OC)c(CCNC(=O)Cn2ccc3cc(S(=O)(=O)N4CCCC4)ccc32)c1`, the “hERG current change (%, negative = inhibition) at 10uM” value was -13.9%.
`CC1CCCCN1CC(O)COCc1ccccc1.Cl` (stereo not shown): the “hERG current change (%, negative = inhibition) at 10uM” value is 5.66%.
In the case of `COc1ccccc1OCC(O)CN1CCN(CC(=O)Nc2c(C)cccc2C)CC1` (stereo not shown), the “hERG current change (%, negative = inhibition) at 10uM” value came to -18.6%.
The value for `CCOC(=O)CSCC(=O)N1CCC(Cc2ccccc2)CC1` was 3.24%; that for `CC(C)n1c(SCc2ccc(Cl)cc2)nc2c1c(=O)[nH]c(=O)n2C` was 18.5%; that for `Cn1c(=O)c2c(nc(CN3CCN(C(=O)c4ccco4)CC3)n2Cc2cccc(Cl)c2)n(C)c1=O` was -60.1%.
To `COc1ccc(OC)c(S(=O)(=O)NCCc2csc(-c3cccnc3)n2)c1` belongs 4.92%.
The value for `Nc1nc(Cn2nnc(-c3ccccc3F)n2)nc(N2CCOCC2)n1` was -73.4%; that for `COc1ccc(CSc2ccc(-c3nc4ccccn4c3NCc3ccccc3)cc2OC)cc1.O=C(O)C(F)(F)F` was 8.68%.
In the case of `CN(CCc1ccccn1)Cc1ccc(Cl)cc1Cl`, the “hERG current change (%, negative = inhibition) at 10uM” value is -64.3%.
Take `O=C(NC1CCCCCC1)C1CCN(S(=O)(=O)c2c(Cl)cccc2Cl)CC1`: the “hERG current change (%, negative = inhibition) at 10uM” value is on record as 11.6%.
On to `Fc1ccc(NC(=S)Nc2cccnc2)c(F)c1F`, for which the “hERG current change (%, negative = inhibition) at 10uM” value is listed as 20.1%.
For `C=CCn1c(=O)c(C=Nc2cccnc2Cl)c(O)n(CCCC)c1=O`, the “hERG current change (%, negative = inhibition) at 10uM” value was -5.65%.
To `COc1ccc(-c2cc(=NC(CC(C)C)C(=O)O)c3cc(C)ccc3o2)cc1` (stereo not shown) belongs -56.5%.
The value for `O=c1cccccc1NCc1ccccc1` was -17.3%; that for `Cc1ccc(-n2cc(CNCCN3CCOC3=O)c(-c3ccc(F)cc3)n2)cc1` was -63.2%; that for `CC(=O)c1cccc(NS(=O)(=O)c2cc3c(cc2C)N(C(C)=O)CCO3)c1` was 14.3%.
Turning to `CC(C)Cn1c(N)c(C(=O)COC(=O)C2=COCCO2)c(=O)n(C)c1=O`, the “hERG current change (%, negative = inhibition) at 10uM” value was 14.1%.
With `O=[N+]([O-])c1ccc(/C=C/c2ccc3ccccc3n2)cc1`, the “hERG current change (%, negative = inhibition) at 10uM” value was 5.95%.
Take `COc1ccccc1NC(=S)N1CCN(C/C=C/c2ccccc2)CC1`: the “hERG current change (%, negative = inhibition) at 10uM” value is given as -0.974%.
The value for `CCc1nn(CC(=O)NCCCN(CC)c2cccc(C)c2)c(=O)c2cc3occc3n12` was -16.3%; that for `CCOC(=O)C1CCN(C(=O)CN(c2cc(OC)ccc2OC)S(=O)(=O)c2ccccc2)CC1` was -2.73%; that for `Cc1ccc(C(=O)NC(C)c2ccc(-n3ccnc3)cc2)cc1` (stereo not shown) was -54%.
Take `O=[N+]([O-])c1ccc(Oc2ccc(S(=O)(=O)N3CCOCC3)cc2)cc1`: the “hERG current change (%, negative = inhibition) at 10uM” value is reported as -63.4%.
With `Fc1ccc(C2CC(c3ccccc3)Nc3ncnn32)cc1` (stereo not shown), the “hERG current change (%, negative = inhibition) at 10uM” value is -45.9%.
For `COc1ccc(OC(C)c2nnc(N)s2)cc1` (stereo not shown), the “hERG current change (%, negative = inhibition) at 10uM” value was -71.4%.
The value for `Cc1ccn(CC(=O)NC2CCCN(Cc3ccc(CC(C)C)cc3)C2)n1` (stereo not shown) was -55.2%; that for `Cc1ccccc1-n1c(SCC(=O)Nc2ccc3c(c2)OCO3)nnc1-c1ccccn1` was -65.3%; that for `O=C(c1ccccc1)c1n[nH]c(-c2ccccc2)cc1=O` was 30.9%.
To `CCCCn1c(N)c(N(CCC(C)C)C(=O)C(C)N2C(=O)c3ccccc3C2=O)c(=O)[nH]c1=O` (stereo not shown) belongs 8.31%.
To `O=C(NCCc1ccc(Cl)cc1)C1CCN(S(=O)(=O)c2ccc(-n3cnnn3)cc2)CC1` belongs -69%.
On to `Cc1cccc(-n2ncc3c(N4CC(C)CC(C)C4)ncnc32)c1` (stereo not shown), for which the “hERG current change (%, negative = inhibition) at 10uM” value is given as 8%.
The value for `O=C1CC2C(=O)NCCN2C(=NC(=O)c2ccc(Cl)cc2)N1` (stereo not shown) was -15.7%; that for `O=C(/C=C/c1ccccc1)NCCS(=O)(=O)N1CCN(c2ccccc2F)CC1` was -3.41%.
Consider `Cc1ccc(S(=O)(=O)c2nc(-c3cccs3)oc2NCc2cccnc2)cc1`, for which the “hERG current change (%, negative = inhibition) at 10uM” value was found to be -18.3%.
The value for `COC(=O)[C@@H]1Cc2c([nH]c3ccccc23)C(C)(C)N1C(=O)CCl` was 3.24%; that for `CCC(C)(C)c1ccc(O)cc1` was 6.62%.
With `c1ccc(C2CCCN(Cc3nc(CC4CC4)no3)CC2)cc1` (stereo not shown), the “hERG current change (%, negative = inhibition) at 10uM” value stood at 2.97%.
To `CCCOc1ccc(C2(C(=O)O)CCCC2)cc1` belongs 6.16%; to `CN1CCC(=O)N([C@H](CC#N)c2ccccc2)CC1`, 16.2%.
The value for `CC(C)Cn1c(O)c2ccc(C(=O)N=NC(=O)c3cccnc3)cc2c1O` was 17%; that for `N#Cc1nc(-c2ccco2)oc1NCCc1ccccc1` was -5.59%.
`COC(=O)C1=C(c2ccc(OC(F)(F)F)cc2)C[C@@H]2CC[C@H]1N2C(=O)NCCOc1ccc(OC)cc1`: the “hERG current change (%, negative = inhibition) at 10uM” value amounted to -26.3%.
Turning to `COc1ccc(C(CNC(=O)c2oc3cc(C)c(Cl)cc3c2C)N2CCCCC2)cc1` (stereo not shown), the “hERG current change (%, negative = inhibition) at 10uM” value is 16.3%.
For the compound `C/C(=N/NC(=O)CSc1nc2ccccc2s1)c1ccncc1`, the “hERG current change (%, negative = inhibition) at 10uM” value amounted to -24%.
Regarding `CC(C)=C1C2CCC1C(C(=O)Nc1cc(C)cc(C)c1)C2C(=O)O` (stereo not shown), the “hERG current change (%, negative = inhibition) at 10uM” value is 14%.
To `CN=c1scc(C)n1/N=C/c1cc(Br)c(O)c(OC)c1` belongs 15.8%; to `CCN(CC)S(=O)(=O)c1ccc(C)c(NC(=O)CNc2cccc(S(=O)(=O)N3CCOCC3)c2)c1`, -17.7%.
As to `NS(=O)(=O)c1ccc(CCNC(=O)CCS(=O)(=O)c2ccc(Br)cc2)cc1`, the “hERG current change (%, negative = inhibition) at 10uM” value is listed as 19.2%.
Turning to `Cc1cc(OCc2cc(C(=O)N3CCC(Oc4cccnc4)CC3)no2)cc(C)c1Cl`, the “hERG current change (%, negative = inhibition) at 10uM” value came out at 9.06%.
To `CN(C)S(=O)(=O)c1ccc(C(=O)NCc2nc3ccccc3s2)cc1` belongs 1.24%; to `Cc1ccccc1S(=O)(=O)Cc1ccc(C(=O)NCCCN(C)Cc2ccccc2)o1`, -56.2%; to `CCN(CC)CCNC(=O)c1cc([N+](=O)[O-])c(N(C)C)cc1OC.Cl`, -12%.
On to `O=C(N/C(=C\c1ccccc1)C(=O)N1CCOCC1)c1ccco1`, for which the “hERG current change (%, negative = inhibition) at 10uM” value stood at 17.1%.
For the compound `C(=N\Nc1nc(N2CCOCC2)nc(N2CCOCC2)n1)/c1cccnc1`, the “hERG current change (%, negative = inhibition) at 10uM” value is on record as -12.1%.
With `CCOC(=O)C1CCCN(C(=O)c2ccc(C)c(S(=O)(=O)N3CCCCC3)c2)C1` (stereo not shown), the “hERG current change (%, negative = inhibition) at 10uM” value was -25.3%.
The value for `COC(=O)c1ccc(CSc2ccc3nnc(-c4ccc(F)cc4)n3n2)o1` was -29.1%.
The value for `CCCCCn1nc(C(=O)N2CCc3ccccc32)c2ccccc2c1=O` was -3.43%.
As for `CCN1CCN(c2ccc(S(=O)(=O)N3CCOCC3)cc2NC(=O)c2ccc(C(F)(F)F)cc2)CC1`, the “hERG current change (%, negative = inhibition) at 10uM” value was -44.2%.
Consider `CC1CCCCN1CC(O)COCCC12CC3CC(CC(C3)C1)C2.Cl` (stereo not shown), for which the “hERG current change (%, negative = inhibition) at 10uM” value is reported as -63.6%.
To `COc1ccc(N2CCN(CCC(=O)c3ccc4ccccc4c3)CC2)cc1` belongs -11.2%; to `N#CCN1C(=O)NC2(CCCc3sccc32)C1=O` (stereo not shown), 11.1%; to `O=C(NCCNc1ccc(Cl)cc1[N+](=O)[O-])c1ccccc1F`, 3.81%.
Turning to `COc1ccccc1-n1c(=O)c2c3c(sc2n2c(=S)[nH]nc12)CCC3`, the “hERG current change (%, negative = inhibition) at 10uM” value was 21.1%.
Regarding `Cc1ccccc1CN1CCC(N2CCC(C(=O)NCC3CCCO3)CC2)CC1` (stereo not shown), the “hERG current change (%, negative = inhibition) at 10uM” value was -1.07%.
The value for `COc1ccc(-n2ncc3c2CC(C)(C)CC3NC(=O)c2ccc(OC)o2)cc1` (stereo not shown) was -50.2%; that for `CCC(C(=O)Nc1ccccc1)c1ccccc1` (stereo not shown) was 7.86%.
On to `CC1(c2nnc(Cc3ccccc3)o2)CC(c2ccccc2F)=NO1` (stereo not shown), for which the “hERG current change (%, negative = inhibition) at 10uM” value is reported as -12.6%.
As to `CCOC(=O)C1(CC2CCCCO2)CCN(S(=O)(=O)c2ccc(C)s2)CC1` (stereo not shown), the “hERG current change (%, negative = inhibition) at 10uM” value was 9.12%.
The value for `Br.O=C(CN1CCSC1=NCc1ccccc1)c1ccc(Cl)c(Cl)c1` was -17.7%; that for `O=C(CCCn1c(SCC(=O)c2ccc(Cl)cc2)nc2ccccc2c1=O)NCc1ccco1` was 3.21%; that for `CCCC(=O)N1CCN(c2nc3ccc(Br)cc3s2)CC1` was -71%.
The value for `Cc1cc(S(=O)(=O)N2CCOCC2)ccc1OCC(=O)Nc1ccc(F)cc1` was -18.9%; that for `COc1ccc(-c2ccc(CNCc3ccccn3)o2)cc1Cl.Cl` was -7.77%.
Turning to `CC1CCCCN1S(=O)(=O)c1ccc(C(=O)N2CCOCC2)cc1` (stereo not shown), the “hERG current change (%, negative = inhibition) at 10uM” value is recorded as 16.8%.
Turning to `CN(NC(=O)COc1ccccc1)C1=NS(=O)(=O)c2ccccc21`, the “hERG current change (%, negative = inhibition) at 10uM” value is recorded as 26.1%.
The value for `Nc1nccnc1C(=O)OCC(=O)Nc1ccc2[nH]c(=O)[nH]c2c1` was 17%; that for `O=C(O)Cc1cccc2ccccc12` was 16.6%; that for `CCOc1ccccc1CN1CCN(Cc2ccc(C)o2)CC1CCO` (stereo not shown) was -37.9%.
Take `COc1ccc(CCNC(=O)C2CCCN(S(=O)(=O)c3cccc4nonc34)C2)cc1OC` (stereo not shown): the “hERG current change (%, negative = inhibition) at 10uM” value is given as 10.5%.
To `COC(=O)c1[nH]c(C)c(/C(O)=C2\C(=O)C(=O)N(CCN3CCOCC3)C2c2ccc(C)o2)c1C` (stereo not shown) belongs -6.49%.
The value for `O=[N+]([O-])c1ccc(Cl)cc1NCCCN1CCOCC1` was 0.725%; that for `CCOC(=O)c1ccc(S(=O)(=O)N2CCN(c3ccccn3)CC2)cc1` was 8.95%.
The value for `COc1ccc(/C=C/C(=O)NC(C)(C)C)cc1S(=O)(=O)N1CCOCC1` was -15.2%; that for `COC(=O)CC(=O)Cc1nc(N)nc(Nc2ccc(C)c(C)c2)n1` was -9.22%.
In the case of `CN(C)CCNC(=O)c1ccc2c(=O)n(Cc3ccc(Cl)cc3)c(=S)[nH]c2c1`, the “hERG current change (%, negative = inhibition) at 10uM” value is on record as -27.8%.
To `Cc1cccn2c(=O)c(/C=C(\C#N)S(=O)(=O)c3ccc(Cl)cc3)c(N3CCC(C(N)=O)CC3)nc12` belongs -77.8%; to `O=C(Nc1nc2ccccc2n1Cc1ccc(Cl)cc1)c1ccco1`, 5.47%; to `CCCCN(CC)CCCNC(=O)c1cn(-c2ccc(OC)cc2)c(=O)c2ccccc12`, -56.5%.
